Test results: the supplement of paper PMC6953052
Over roughly 1,700 compounds, “fraction of GFP-LC3-positive cells (≥5 vesicles/cell)” has its median near 0.058; the highest 2% begin near 0.59. Shown is part of a subset that was picked to be rich in the highest values.

What follows are molecules tested on CbCln3 +/+ GFP-LC3 cerebellar neuronal cells (assay: fraction of GFP-LC3-positive cells (≥5 vesicles/cell); higher = more autophagosome accumulation).
Procedure, shortened: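 Values are the duplicate-averaged fraction of cells passing a GFP-LC3 vesicle cutoff, counted per cell in CellProfiler with out-of-focus images excluded. That cutoff is 5 or more vesicles. Wild-type or mutant CbCln3 cerebellar cells stably expressing GFP-LC3 (2 × 10^3/well, 384-well) were given ~50 nL compound in DMSO by pin transfer for 24 h at 33 °C, then fixed in 3.2% PFA and imaged at 10×, three fields per well.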

Compared with CO[C@H]1/C=C/O[C@@]2(C)Oc3c(C)c(O)c4c(O)c(c(/C=N/N5CCN(C)CC5)c(O)c4c3C2=O)NC(=O)/C(C)=C\C=C\[C@H](C)[C@H](O)[C@@H](C)[C@@H](O)[C@@H](C)[C@H](OC(C)=O)[C@@H]1C [Rifampicin], CO[C@H]1C[C@@H]2CC[C@@H](C)[C@@](O)(O2)C(=O)C(=O)N2CCCC[C@H]2C(=O)O[C@H]([C@H](C)C[C@@H]2CC[C@@H](O)[C@H](OC)C2)CC(=O)[C@H](C)/C=C(\C)[C@@H](O)[C@@H](OC)C(=O)[C@H](C)C[C@H](C)/C=C/C=C/C=C/1C is higher in “fraction of GFP-LC3-positive cells” value: 0.0415 for the first, 0.0529 for the second.

Going from C[C@]12CCC(=O)C=C1CC[C@@H]1[C@@H]2C(=O)C[C@@]2(C)[C@H]1CC[C@]2(O)C(=O)CO [Cortisone] to CC(=O)S[C@@H]1CC2=CC(=O)CC[C@]2(C)[C@H]2CC[C@@]3(C)[C@@H](CC[C@@]34CCC(=O)O4)[C@H]12 [Spironolactone], the “fraction of GFP-LC3-positive cells” value falls from 0.0551 to 0.0439.

Going from CCCCCCCC/C=C/CCCCCCCCCCC(=O)O [12(Z) Heneicosenoic acid] to CCCCCCCC/C=C\C/C=C\C/C=C\CCCC(=O)O [Mead acid (20:3 n-9)], the “fraction of GFP-LC3-positive cells” value rises from 0.0354 to 0.0545.

First: CCC1(c2ccccc2)C(=O)NCNC1=O [Primidone]
Second: O=C(O)CNC(=O)C(CS)Cc1ccccc1 (centres undefined)
The “fraction of GFP-LC3-positive cells” value of the first is lower: 0.0329 for the first, 0.0651 for the second.

First: CC(C)Cn1c(=O)n(C)c(=O)c2[nH]cnc21
Second: CCn1cc(C(=O)O)c(=O)c2cc(F)c(N3CCNCC3)nc21 [Enoxacin]
The “fraction of GFP-LC3-positive cells” value of the first is lower: 0.0399 for the first, 0.045 for the second.

Going from CN1C(C(=O)Nc2ccccn2)=C(O)c2ccccc2S1(=O)=O [piroxicam] to CN1CCC(=C2c3ccccc3Sc3ccccc32)CC1.O=C(O)/C=C\C(=O)O [Pimethixene maleate], the “fraction of GFP-LC3-positive cells” value rises from 0.0598 to 0.0718.

Compared with C[C@H](NCCc1ccc(O)cc1)[C@H](O)c1ccc(O)cc1.Cl [Ritodrine hydrochloride], CC(=O)CC(c1ccc([N+](=O)[O-])cc1)c1c(O)c2ccccc2oc1=O (centres undefined) [Acenocoumarol] is higher in “fraction of GFP-LC3-positive cells” value: 0.0423 for the first, 0.0753 for the second.

First: N#Cc1c(-c2ccccc2)no[n+]1[O-] [Furoxan]
Second: Cc1cc2ncc(-c3ccccc3)nc2cc1C
The “fraction of GFP-LC3-positive cells” value of the first is higher: 0.597 for the first, 0.0688 for the second.

Going from COc1cc(CNC(=O)CCCC/C=C/C(C)C)ccc1O [Capsaicin] to CCN(CC)CCNC(=O)COc1ccc(OC)cc1.Cl [Mefexamide hydrochloride], the “fraction of GFP-LC3-positive cells” value falls from 0.0783 to 0.0712.

Going from Cc1cccc(Nc2ccncc2S(=O)(=O)NC(=O)NC(C)C)c1 [Torsemide] to CCCCNC(=O)NS(=O)(=O)c1ccc(C)cc1, the “fraction of GFP-LC3-positive cells” value falls from 0.0886 to 0.046.

First: CC(/C=C/C(=O)NO)=C\[C@@H](C)C(=O)c1ccc(N(C)C)cc1 [trichostatin-A]
Second: O=C(O)c1ccccc1OP(=O)(O)O [Fosfosal]
The “fraction of GFP-LC3-positive cells” value of the first is higher: 0.799 for the first, 0.0551 for the second.

Compared with CN(C)N=Nc1[nH]cnc1C(N)=O [Dacarbazine], N/C(=N\C(=O)c1nc(Cl)c(N)nc1N)NCc1ccccc1 is higher in “fraction of GFP-LC3-positive cells” value: 0.0174 for the first, 0.0546 for the second.

First: CC/C=C\C/C=C\C/C=C\C/C=C\C=C\C(O)CCCC(=O)O (racemic)
Second: CCCCCCCC/C=C\C/C=C\C/C=C\CCCC(=O)O
The “fraction of GFP-LC3-positive cells” value of the first is higher: 0.07 for the first, 0.0292 for the second.

Compared with CCCCNC(=O)NS(=O)(=O)c1ccc(C)cc1 [Tolbutamide], Cc1ccc(S(=O)(=O)N[C@@H](Cc2ccccc2)C(=O)CCl)cc1 is higher in “fraction of GFP-LC3-positive cells” value: 0.0602 for the first, 0.315 for the second.

First: Cc1ccc(S(=O)(=O)N[C@@H](Cc2ccccc2)C(=O)CCl)cc1 [Tosyl-Phe-CMK (TPCK)]
Second: O=C(O)CNC(=O)C(CS)Cc1ccccc1 (centres undefined) [Thiorphan]
The “fraction of GFP-LC3-positive cells” value of the first is higher: 0.744 for the first, 0.0564 for the second.

First: O[C@H]1[C@H]2c3cc4c(cc3CN3CCC(=C[C@@H]1O)[C@H]23)OCO4 [Lycorine]
Second: CCOC(=O)Oc1c(OC)cc(C(=O)O[C@@H]2C[C@@H]3CN4CCc5c([nH]c6cc(OC)ccc56)[C@H]4C[C@@H]3[C@H](C(=O)OC)[C@H]2OC)cc1OC [Syrosingopine]
The “fraction of GFP-LC3-positive cells” value of the first is higher: 0.424 for the first, 0.251 for the second.

Going from CCCCC/C=C\C/C=C\C/C=C\C=C\C1CCCC(=O)O1 (racemic) [(±)5-HETE Lactone] to CCCCC[C@H](O)/C=C/[C@H]1C(=O)C[C@H](O)[C@@H]1C/C=C\CCCC(=O)O, the “fraction of GFP-LC3-positive cells” value falls from 0.0775 to 0.0396.

Compared with CCCCNc1ccc(C(=O)OCCOCCOCCOCCOCCOCCOCCOCCOCCOC)cc1 [Benzonatate], CCN(CC)CCCCCCCCOC(=O)c1cc(OC)c(OC)c(OC)c1 is lower in “fraction of GFP-LC3-positive cells” value: 0.0604 for the first, 0.0457 for the second.

Compared with CCCCCCCCCCCCCCCCOCC(CO)OC(C)=O (centres undefined) [1-Hexadecyl-2-O-acetyl-glycerol], CCCCC[C@H](O)/C=C/[C@H]1C(=O)C[C@H](O)[C@@H]1C/C=C\CCCC(=O)O [Prostaglandin D2] is lower in “fraction of GFP-LC3-positive cells” value: 0.076 for the first, 0.0347 for the second.

First: CCCCCCCCCCCCCCCCOCC(CO)OC(C)=O (centres undefined)
Second: CC[N+](CC)(CC)CC(=O)Nc1c(C)cccc1C.[Br-]
The “fraction of GFP-LC3-positive cells” value of the first is higher: 0.0373 for the first, 0.0348 for the second.

First: CC1=C(/C=C/C(C)=C/C=C/C(C)=C/C(=O)O)C(C)(C)CCC1
Second: COc1cccc2c1C(=O)c1c(O)c3c(c(O)c1C2=O)C[C@@](O)(C(C)=O)C[C@@H]3O[C@H]1C[C@H](N)[C@H](O)[C@H](C)O1.Cl [Daunorubicin hydrochloride]
The “fraction of GFP-LC3-positive cells” value of the first is lower: 0.0875 for the first, 0.568 for the second.

Compared with CC1=C(/C=C/C(C)=C/C=C/C(C)=C/C(=O)O)C(C)(C)CCC1 [Retinoic acid, all trans], COc1cccc2c1C(=O)c1c(O)c3c(c(O)c1C2=O)C[C@@](O)(C(=O)CO)C[C@@H]3O[C@H]1C[C@H](N)[C@H](O)[C@H](C)O1.Cl [doxorubicin] is higher in “fraction of GFP-LC3-positive cells” value: 0.0413 for the first, 0.608 for the second.

Compared with O=C(CCCCC(=O)Nc1c(I)cc(I)c(C(=O)O)c1I)Nc1c(I)cc(I)c(C(=O)O)c1I [Iodipamide], Nc1nc(=O)c2c([nH]1)NCC(CNc1ccc(C(=O)N[C@@H](CCC(=O)[O-])C(=O)[O-])cc1)N2C=O.[Ca+2] (some centres undefined) [Folinic acid calcium salt] is lower in “fraction of GFP-LC3-positive cells” value: 0.064 for the first, 0.0553 for the second.

First: Cc1ccc2c(c1)C(=O)C1(O)CCN(c3ccccc3)C1=N2 (centres undefined) [Blebbistatin]
Second: O=C(O)c1ccc2nc(-c3ccccc3)c(-c3ccccc3)nc2c1
The “fraction of GFP-LC3-positive cells” value of the first is lower: 0.0372 for the first, 0.0605 for the second.

Going from Cl.N/C(=N\C(=O)c1nc(Cl)c(N)nc1N)NCc1ccccc1 [Benzamil hydrochloride] to N/C(=N\C(=O)c1nc(Cl)c(N)nc1N)NCc1ccc(Cl)cc1Cl, the “fraction of GFP-LC3-positive cells” value rises from 0.0345 to 0.6.

Compared with CC(N/C(=N\C#N)Nc1ccncc1)C(C)(C)C (centres undefined) [Pinacidil], CNCCc1ccccn1.CS(=O)(=O)O.CS(=O)(=O)O [Betahistine mesylate] is higher in “fraction of GFP-LC3-positive cells” value: 0.0274 for the first, 0.0666 for the second.

Going from CN(C)CCN(Cc1ccc(Cl)cc1)c1ccccn1.Cl [Chloropyramine hydrochloride] to c1ccc(CN(CCN(Cc2ccccn2)Cc2ccccn2)Cc2ccccn2)nc1, the “fraction of GFP-LC3-positive cells” value rises from 0.056 to 0.755.

First: CC(C)(Sc1cc(C(C)(C)C)c(O)c(C(C)(C)C)c1)Sc1cc(C(C)(C)C)c(O)c(C(C)(C)C)c1 [Probucol]
Second: COc1cc2ccc(=O)oc2cc1O [Scopoletin]
The “fraction of GFP-LC3-positive cells” value of the first is higher: 0.0472 for the first, 0.0458 for the second.

Going from COc1cccc2c1C(=O)c1c(O)c3c(c(O)c1C2=O)C[C@@](O)(C(=O)CO)C[C@@H]3O[C@H]1C[C@H](N)[C@H](O)[C@H](C)O1.Cl [Doxorubicin hydrochloride] to CC[C@H]1[C@@H]2C=C[C@@H]3[C@H]4C/C=C\C(=O)NCCC[C@@H]5NC(=O)C(=C5O)C(=O)CC[C@@H]4C[C@@H]3[C@H]2C[C@H]1C [Ikarugamyin], the “fraction of GFP-LC3-positive cells” value rises from 0.482 to 0.69.

Going from CC(C)N1CCN(c2ccc(OC[C@H]3CO[C@](Cn4cncn4)(c4ccc(Cl)cc4Cl)O3)cc2)CC1 [Terconazole] to c1ccc2c(Cc3c[nH]c4ccccc34)c[nH]c2c1, the “fraction of GFP-LC3-positive cells” value falls from 0.0686 to 0.0651.

Compared with c1ccc2c(Cc3c[nH]c4ccccc34)c[nH]c2c1 [Diindolylmethane], O=C(O)c1cc(-c2ccc(F)cc2F)ccc1O [Diflunisal] is lower in “fraction of GFP-LC3-positive cells” value: 0.0761 for the first, 0.0501 for the second.

Compared with CC1=C(C(=O)O)N2C(=O)[C@@H](NC(=O)[C@H](N)c3ccccc3)[C@H]2SC1.O [Cephalexin monohydrate], OC[C@H]1NC[C@H](O)[C@@H](O)[C@@H]1O [deoxynorjrimycin(1)] is lower in “fraction of GFP-LC3-positive cells” value: 0.0422 for the first, 0.0354 for the second.
